Measured values: PubChem BioAssay (Tox21)
Unmarked numbers belong to inactive results. Inconclusive results are not listed. Entries that show only a call come without a potency. Active and inactive are the calls of the source. Unless noted, the call rests on the fitted dose curve; in most records, active means well fitted curve in the direction sought with a large enough effect in the repeat runs; inconclusive means weak or mixed curves; inactive means no such curve, though single readings can be large; an effect the other way counts as inactive or inconclusive.

Key:
[1] = molecular target: Progesterone receptor (Homo sapiens) (UniProt P06401); experiment: qHTS assay to identify small molecule agonists of the progesterone receptor (PR) signaling pathway (AID 1346784; calls by dose curve; further: nearly all actives have a fitted effect of over 30% in size)
Sequence of Progesterone receptor (Homo sapiens) (P06401 whole entry, looked up): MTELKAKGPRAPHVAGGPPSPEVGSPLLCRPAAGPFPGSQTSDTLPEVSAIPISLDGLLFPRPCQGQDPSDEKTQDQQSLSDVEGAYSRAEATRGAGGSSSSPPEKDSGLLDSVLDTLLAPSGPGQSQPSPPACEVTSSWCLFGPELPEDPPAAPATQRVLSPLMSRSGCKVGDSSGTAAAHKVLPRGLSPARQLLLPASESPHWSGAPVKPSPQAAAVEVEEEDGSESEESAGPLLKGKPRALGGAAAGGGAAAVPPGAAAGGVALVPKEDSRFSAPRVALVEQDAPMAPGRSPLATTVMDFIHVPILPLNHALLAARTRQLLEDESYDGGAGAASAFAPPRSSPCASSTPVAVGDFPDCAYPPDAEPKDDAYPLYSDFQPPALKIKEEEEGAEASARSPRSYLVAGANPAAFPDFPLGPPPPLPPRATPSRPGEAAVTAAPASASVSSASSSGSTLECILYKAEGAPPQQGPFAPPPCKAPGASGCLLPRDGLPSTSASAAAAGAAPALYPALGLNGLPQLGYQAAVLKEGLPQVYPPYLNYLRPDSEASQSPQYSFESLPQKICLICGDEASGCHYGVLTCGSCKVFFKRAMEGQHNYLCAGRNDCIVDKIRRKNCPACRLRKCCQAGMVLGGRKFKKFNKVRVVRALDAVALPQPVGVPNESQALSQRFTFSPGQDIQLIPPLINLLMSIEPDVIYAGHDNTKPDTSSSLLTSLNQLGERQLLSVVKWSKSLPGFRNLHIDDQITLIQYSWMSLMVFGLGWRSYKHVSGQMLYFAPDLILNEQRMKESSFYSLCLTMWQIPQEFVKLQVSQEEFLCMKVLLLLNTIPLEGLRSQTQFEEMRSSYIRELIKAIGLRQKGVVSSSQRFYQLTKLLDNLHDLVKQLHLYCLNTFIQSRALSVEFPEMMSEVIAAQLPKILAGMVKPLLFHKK
In short: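 Seed PR-UAS-bla HEK 293T cells (2% charcoal-stripped FBS), incubate 6 hr at 37C; add compounds in DMSO, 16 hr at 37C; add LiveBLAzer B/G substrate, 2 hr RT; read fluorescence intensity.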

[2] = molecular target: Progesterone receptor (Homo sapiens) (UniProt P06401); experiment: qHTS assay to identify small molecule antagonists of the progesterone receptor (PR) signaling pathway (AID 1346795; active means well fitted inhibition curve with a large enough effect in the signal ratio in the repeat runs, not every such curve was filed as active; the % refers to the signal ratio; further: potency means the concentration at half of the fitted maximal effect)
In short: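 Screening used a GripTite HEK293T line with PR-responsive UAS-beta-lactamase. Cells were challenged with compound in the presence of 1 nM R5020 final for 16 hr at 37C; B/G FRET substrate, 2 hr room temperature, fluorescence.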

[3] = qHTS assay to identify small molecule antagonists of the progesterone receptor (PR) signaling pathway - cell viability counter screen (AID 1346798); further: series mostly up to about 92 µM; nearly all actives have a fitted effect of over 50% in size
In short: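 Measures cytotoxicity in parallel with the PR antagonist reporter read: HEK293T PR-UAS-bla cells get compound and R5020 for 16 hr, and remaining viable cells are quantified by CellTiter-Glo luminescence.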

[4] = qHTS assay to identify small molecule antagonists of the TGF-beta/Smad signaling pathway - cell viability counter screen (AID 1346824); further: nearly all actives have a fitted effect of over 50% in size
In short: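 SBE-bla HEK 293T cells were plated overnight at 37 C, then given compounds in DMSO plus TGF-beta1 (added as 0.25 ng/mL solution) for 5 hr. After the bla read, CellTiter-Glo was added to the same wells and luminescence read after 30 min at room temperature.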

[5] = qHTS assay to identify small molecule agonists of the TGF-beta/Smad signaling pathway - cell viability counter screen (AID 1346829); further: top concentration of the series differs between compounds; nearly all actives have a fitted effect of over 45% in size
In short: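 Here the cytotoxicity of library compounds is measured in SBE-bla HEK 293T cells treated for 5 hr, using CellTiter-Glo added to wells already read for the beta-lactamase reporter.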

[6] = qHTS assay to identify small molecule agonists of the TGF-beta/Smad signaling pathway (AID 1346859; active means well fitted activation curve with a large enough effect in the signal ratio in the repeat runs, not every such curve was filed as active; the % refers to the signal ratio; further: series mostly up to about 77 µM)
In short: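 Beta-lactamase reporter activity downstream of Smad binding elements was measured in stably transfected HEK 293T cells; compounds were incubated for 5 hr, substrate for 2 hr at room temperature.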

[7] = molecular target: Thyrotropin-releasing hormone receptor (Homo sapiens) (UniProt P34981); experiment: qHTS assay to identify small molecule antagonists of the thyrotropin-releasing hormone receptor (TRHR) signaling pathway (AID 1346877; active means well fitted inhibition curve with a large enough effect in the repeat runs, not every such curve was filed as active; further: series mostly up to about 51 µM)
Sequence of Thyrotropin-releasing hormone receptor (Homo sapiens) (P34981 whole entry, looked up): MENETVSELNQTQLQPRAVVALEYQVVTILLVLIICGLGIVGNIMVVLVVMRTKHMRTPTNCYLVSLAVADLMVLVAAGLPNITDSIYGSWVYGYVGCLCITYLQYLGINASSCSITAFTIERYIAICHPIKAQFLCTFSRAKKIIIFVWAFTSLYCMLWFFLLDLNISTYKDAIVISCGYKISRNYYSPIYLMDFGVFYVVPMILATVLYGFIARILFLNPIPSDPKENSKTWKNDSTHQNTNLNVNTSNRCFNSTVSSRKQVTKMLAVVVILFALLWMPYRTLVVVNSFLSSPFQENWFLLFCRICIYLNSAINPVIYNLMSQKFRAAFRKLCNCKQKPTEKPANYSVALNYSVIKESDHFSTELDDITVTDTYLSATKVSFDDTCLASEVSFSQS
In short: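 Intracellular calcium fluorescence, read kinetically every second over 3 min, reports TRH-evoked signalling in HEK293 cells carrying TRHR. Test compounds were added 5 min ahead of a 1 nM TRH challenge.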

[8] = molecular target: Thyrotropin-releasing hormone receptor (Homo sapiens) (UniProt P34981); experiment: qHTS assay to identify small molecule agonists of the thyrotropin-releasing hormone receptor (TRHR) signaling pathway (AID 1346891; calls by dose curve;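 further: HEK293 cells expressing TRHR with calcium dye readout; series mostly up to about 58 µM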)
In short: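 Overnight-plated (18 h, 37 °C, 5% CO2) TRHR-Hek293 cells; 2 h calcium dye at 37 °C; compound in DMSO; 3-min kinetic fluorescence read.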

[9] = Human pregnane X receptor (PXR) small molecule agonists, qHTS cell viability counter screen (AID 1346977); further: nearly all actives have a fitted effect of over 50% in size
In short: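 After a 5hr pre-incubation, PXR-Luc HepG2 cells received compounds plus positive control in DMSO and were kept 24hr at 37C. Cell viability was quantified by fluorescence from CellTiter-Fluor added for the final hour.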

[10] = qHTS assay to identify small molecule agonists of the progesterone receptor (PR) signaling pathway - cell viability counter screen (AID 1346799; calls by dose curve; further: nearly all actives have a fitted effect of over 45% in size)
In short: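 Using the same plates as the PR reporter screen, HEK293T PR-UAS-bla cells received compounds for 16 hr at 37C and were then lysed with CellTiter-Glo; luminescence was read 30 min later at room temperature.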

Row | SMILES | Potency [1] | Potency [2] | Potency [3] | outcome [4] | outcome [5] | outcome [6] | outcome [7] | Potency [8] | Potency [9] | Potency [10]
1 | CC(C)(C)C(=O)C(Oc1ccc(Cl)cc1)n1ccnc1 (centres undefined) | inactive | 23.7 µM (active) | inactive | inactive | inactive | inactive | inactive | inactive | inactive | –
2 | COC(=O)c1cc(Cl)ccc1NS(=O)(=O)C(F)(F)F | inactive | inactive | inactive | inactive | inactive | inactive | inactive | inactive | inactive | –
3 | CC1CC(=O)NN=C1c1ccc(NCC(C)(C)NCC(O)COc2cc(Cl)ccc2C#N)cc1 (centres undefined) | inactive | inactive | inactive | inactive | – | inactive | inactive | inactive | – | inactive
4 | Oc1ccc(Nc2ccccc2)cc1 | inactive | 27.3 µM (active) | inactive | inactive | inactive | inactive | inactive | inactive | inactive | –
5 | CCc1cccc(N(C)C(N)=Nc2cccc3ccccc23)c1 | inactive | inactive | inactive | inactive | inactive | inactive | – | – | – | –
6 | CCC1(C)CC(=O)NC1=O (centres undefined) | inactive | inactive | inactive | inactive | – | inactive | inactive | inactive | inactive | inactive
7 | C=CC(C)=CCC=C(C)C | inactive | inactive | inactive | inactive | – | inactive | – | – | inactive | inactive
8 | NCC1CCCC(CN)C1 (centres undefined) | inactive | inactive | inactive | inactive | inactive | inactive | inactive | inactive | inactive | –
9 | c1ccc(COCc2ccccc2)cc1 | inactive | inactive | inactive | inactive | inactive | inactive | inactive | inactive | inactive | –
10 | O=C(O)c1ccc(CO)o1 | inactive | inactive | inactive | inactive | – | inactive | inactive | inactive | inactive | inactive
11 | CO[C@H]1O[C@H](CO)[C@@H](O)[C@H](O)[C@H]1O | inactive | inactive | inactive | inactive | – | inactive | inactive | inactive | inactive | inactive
12 | Cc1ccc(S)cc1 | inactive | inactive | inactive | inactive | inactive | inactive | inactive | inactive | inactive | –
13 | O=[N+]([O-])c1cccc(S(=O)(=O)NCCNS(=O)(=O)c2cccc([N+](=O)[O-])c2)c1 | inactive | inactive | inactive | inactive | – | inactive | inactive | inactive | inactive | inactive
14 | O=Cc1c(Cl)cccc1Cl | inactive | inactive | inactive | inactive | – | inactive | inactive | inactive | inactive | inactive
15 | O=C(O)Cc1ccc(-c2ccccc2)cc1 | inactive | inactive | inactive | inactive | inactive | inactive | inactive | inactive | – | –
16 | O=S(=O)(c1ccccc1)c1ccc(Cl)cc1 | inactive | 24.3 µM (active) | inactive | inactive | inactive | inactive | inactive | inactive | – | –
17 | CC(=O)Nc1ccccc1C | inactive | inactive | inactive | inactive | inactive | inactive | inactive | inactive | inactive | –
18 | O=C(CCCCCCCCC#CI)Oc1ccccc1 | inactive | inactive | inactive | inactive | – | – | inactive | inactive | inactive | inactive
19 | C[N+]1(C)CCC(=C(c2ccccc2)c2ccccc2)CC1 | inactive | inactive | inactive | inactive | inactive | inactive | inactive | inactive | – | –
20 | C/C=C(\C)C(=O)OCCC(C)CCC=C(C)C (centres undefined) | inactive | inactive | inactive | inactive | inactive | inactive | – | – | inactive | –
21 | CCCCN(CCCC)C(=S)SSC(=S)N(CCCC)CCCC | inactive | inactive | inactive | inactive | inactive | inactive | inactive | inactive | inactive | –
22 | Nc1c(I)cc(I)c(C(=O)N(CCC(=O)O)c2ccccc2)c1I | inactive | inactive | inactive | inactive | inactive | inactive | inactive | inactive | inactive | –
23 | CC(=O)Nc1ccc(N)cc1 | inactive | inactive | inactive | inactive | inactive | inactive | – | – | inactive | inactive
24 | CN1C(=O)CC(C)(c2ccccc2)C1=O (centres undefined) | inactive | inactive | inactive | inactive | – | inactive | inactive | inactive | inactive | inactive
25 | CCCOC(=O)c1ccc(N)cc1 | inactive | inactive | inactive | inactive | inactive | inactive | – | – | inactive | inactive
26 | CCc1c2c(nc3ccc(OC(=O)N4CCC(N5CCCCC5)CC4)cc13)-c1cc3c(c(=O)n1C2)COC(=O)[C@]3(O)CC | inactive | inactive | inactive | – | – | inactive | inactive | inactive | inactive | inactive
